# Compound activity (PubChem)
# An excerpt weighted towards active compounds, which were near 7.9% of everything screened.
# FMDV inh – foot and mouth disease virus antiviral activity; Potency, µM (series often up to 57.9 µM), for inactives: top-dose activity change, negative = inhibition, hits mostly inhibitors; AID 1159524; FMDV antiviral cell-based qHTS; actives 1.2% (n = 410,000); calls by dose curve; tested in HEK293T cells; further: read-out not given here; potency means the concentration at half of the fitted maximal effect; nearly all actives have a fitted effect of over 45% in size
# MARV entry inh – Marburg virus entry inhibition. actives 1.8% (n = 300,000). Potency, µM (doses to about 37.8 µM), for inactives: at the highest dose activity change, negative = inhibition, usual class: inhibitors. Marburg virus pseudotyped entry inhibition, cell reporter; calls by dose curve; tested in HEK293 cells; further: potency means the concentration at half of the fitted maximal effect
# HCV inhibitor – HCV inhibition | Huh7.5.1 HCVcc-Cre infection, luciferase reporter, 44 h | actives 3.4% (n = 340,000) | AID 651820 | Potency, µM (top dose mostly 41.8 µM), inactives show at the top dose activity change, negative = inhibition, actives largely listed as inhibitors; active means well fitted inhibition curve with a large enough effect; inconclusive means small, poorly fitted or top-dose-only effect, or another doubt; inactive means no such curve, though single readings can be large or run the other way; further: potency means the concentration at half of the fitted maximal effect
#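 Luciferase read-out (15 sec integration) after a 15 min room-temperature substrate step quantifies HCVcc-Cre infection. Cells, 1,000 per well, had compound added 4 h post-plating, then virus at ~0.5 moi, and were cultured 44 h.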
# HCMV antiviral – human cytomegalovirus inhibition; HFF cells, HCMV-luciferase reporter, 72 h; active compounds read low; activity change, negative = inhibition, % at 57.5 µM; actives 4.5% (n = 410,000); AID 1259415; in the data active means activity change below about -60%; inconclusive means no clear call, values can overlap the other calls; inactive means above about -39%
#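 Two compound doses tested in HFFs infected with HCMV-luciferase, MOI 1 PFU/cell, 72 h at 37C. Lysate luminescence read with OneGlo; data normalized against buffer-only and 10uM Salinomycin inhibitor controls.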
# Lassa entry inh – Lassa virus entry inhibition | Lassa virus pseudotype entry inhibition, cell reporter | Potency, µM (doses to about 37.9 µM), for inactives: at the highest dose activity change, negative = inhibition, actives largely listed as inhibitors | actives 1.2% (n = 300,000) | AID 540256; calls by dose curve; tested in HEK293 cells; further: potency means the concentration at half of the fitted maximal effect; nearly all actives have a fitted effect of over 50% in size
# * hit, by the source's call; ? = inconclusive; · = no result shown; ! = not active in a repeat; [ ] = dose if it differs, or a comment. On the % scale 0 is the no-effect control and ±100 the full control effect.
SMILES,FMDV inh,MARV entry inh,HCV inhibitor,HCMV antiviral,Lassa entry inh
O=C(N/N=C/c1ccccn1)c1cc(-c2ccccc2)nc2ccccc12,-41%,·,11%,10,·
Cc1cc(C)c(C(=O)/C=C/c2ccco2)c(=O)[nH]1,27%,2%[46.1 µM],-5%,23,-7%
Cc1ccc(C)c(C(=O)CCC(=O)N2CCN(c3cccc(C(F)(F)F)c3)CC2)c1,?,·,?,-9,·
CCOc1ccccc1NC(=O)c1cc(-c2cc(OC)c(OC)c(OC)c2)nc2ccccc12,-23%,?,8.9µM*,29,11µM*
CCCCOc1ccc(CN2CCSCC2)cc1,26%,·,13%,14,·
CCOc1ccc(-c2nc(CSCC(=O)NC3CC3)c(C)o2)cc1,19%,·,-26%,?,·
CC(=O)N/C(=C/C(C)C)c1ccccc1,4%,·,6%,-28,·
Cc1c(C2Nc3ccccc3C2C)[nH]c2ccccc12 (stereo not given),·,·,·,-85*,·
O=C(c1ccc(F)c(S(=O)(=O)N2CCOCC2)c1)N1CCN(c2ccc(F)cc2)CC1,-18%,·,19%,-65*,·
Cc1cc(C)c(OCC(=O)NCC2COc3ccccc3O2)c(C)c1 (stereo not given),-5%,3.5µM*,1%,70,-2%
Nc1nonc1C(=O)N/N=C/c1cc(Br)ccc1O,44%,?,11µM*,-8,?
COC(=O)C(NC(=O)OCc1ccccc1)(c1ccc(Cl)cc1)C(Nc1ccccc1)c1ccccc1 (stereo not given),·,·,·,24,·
CN(C)CCN(Cc1ccco1)C(=O)c1cc2c(Cl)nc3ccccc3c2s1,-28%,15µM*,10µM*,?,0%
O=[N+]([O-])c1ccc(NC(=S)NCCc2ccccc2)cc1,36%,?,?,-96*,?
Cc1cc(C)cc(N(C(=O)CNS(=O)(=O)c2ccccc2)C(C(=O)NCc2ccccc2)c2ccc(C)o2)c1 (stereo not given),-10%,?,23%,2,12µM*
CSC[C@@H]1NC(=S)N(c2ccc(C)cc2)C1=O,11µM*,-25%,32%,0,8%
CCNc1ccc(C(=O)OCC(=O)NCc2ccc(C)cc2)cc1[N+](=O)[O-],-10%,5%,-5%,-5,-24%
COC(=O)CC1c2ccccc2C=C(C=Cc2ccc3c(c2)OCO3)N1C(=O)OC (stereo not given),·,-18%[14.2 µM],·,·,?
COC(=O)[C@]1(C)CCC[C@@]2(C)C3CC[C@@]4(C)C[C@]3(CCC21)CC(=O)N4Cc1ccc(OC)cc1 (stereo not given in full),?,·,13µM*,6,·
CC(C)Oc1ccc(C(=O)NCC(c2ccc(N(C)C)cc2)N2CCc3ccccc32)cc1 (stereo not given),-2%,·,·,?,?
CCCNC(=O)c1oc2ccc3c(c2c1C)C(=O)CC(C)(C)O3,2%,?,10µM*,9,-20%
COc1cccc(/C=N/NC(=O)c2ccc(-c3ccccc3)cc2)c1O,-27%,3.2µM*,?,-98*,5.6µM*
O=C(Nc1ccc(F)cc1)c1nc[nH]c1C(=O)Nc1ccc([N+](=O)[O-])cc1,-21%,?,6%,-61*,3%[46.1 µM]
S=C(NC1CCCCC1)N1CCN(c2ccccn2)CC1,-9%,-16%[46.1 µM],-10%,9,4%
COc1ccc(-c2nc3cc(C)ccc3cc2CN(C(=O)c2ccc(C)s2)C2CC2)cc1OC,-14%,·,·,·,·
SMILES,FMDV inh,MARV entry inh,HCV inhibitor,HCMV antiviral,Lassa entry inh
COc1cccc(NC(=O)c2nc(S(C)(=O)=O)ncc2Cl)c1,22µM*,?,?,-103*,?
CCCCCCOc1ccc(CN2CCN(CC)CC2)cc1,-6%,?,?,-75*,?
COc1ccc(CCNC(=O)COc2cc(O)c3c(c2)OC(C)(C)CC3=O)cc1OC,-27%,·,3.2µM*,21,·
COc1ccc(Nc2c(-c3ccc(F)cc3)nc3nc(C)cc(C)n23)cc1,-7%,·,·,-67*,·
Cc1ccc(NC(=O)CN(C)C(=O)COC(=O)CNS(=O)(=O)c2ccc(F)c(F)c2F)cc1,7%,9%,34%,-8,-5%
CCOc1ccc(C(NC(=O)c2ccco2)c2ccc(OC)c(OC)c2)cc1 (stereo not given),·,-15%,4%,56,?
O=C(CN1CCC(Cc2ccccc2)CC1)NC(=O)NCc1ccccc1,-7%,21%,4%,3,-11%
O=C1[C@H]2[C@@H]3[C@@H](O)[C@H](O)CC(=NOCc4ccccc4)[C@@H]3CC[C@H]2C(=O)N1C1CCCCC1,·,-14%[14.2 µM],·,·,-8%[14.3 µM]
CCCN1CCN(CCCNC(=O)c2cc3c(s2)-c2c(C)cccc2OC3)CC1,-2%,?,2.5µM*,-70*!,·
COc1ccc(/C=N/NC(=O)c2nc(-c3ccccc3)cc(-c3ccccc3)n2)cc1,-8%,?,10µM*,?,?
Cc1cc2c(cc1C)N[C@]1(C[C@H]3CCCC(=O)N4CC[C@@H](C1)[C@@H]34)C(=NC(C)(C)CC(C)(C)C)N2,-20%,·,13%,-5,·
CSc1ccc(CSCC(=O)N2CCN(S(=O)(=O)c3ccc(C)cc3C)CC2)cc1,?,·,8.9µM*,-20,·
NC(=O)N/N=C\c1cc(Br)ccc1O,0%,2%,17%,19,18%
COc1cccc(CNC(=O)[C@H]2[C@H](CO)[C@H]3Cn4c(cccc4=O)[C@@H]2N3C(=O)C2CC2)c1,·,·,·,-20,·
O=C(NCc1ccccc1CN1CCCC1)c1ccc(Cl)c(N2CCCC2=O)c1,6%,·,18µM*,-34,·
O=C(CSc1ccccc1C(=O)O)c1ccc([N+](=O)[O-])cc1,24%,·,2%,-6,·
O=C1OCC(c2ccc(Cl)s2)=C1c1ccccc1[N+](=O)[O-],-16%,?,1%,-22,?
COc1ccc(-c2oc3cccnc3c2-c2ccc(OC)nc2)cc1,?,·,?,8,·
CC(=O)c1sc(-c2ccc(F)cc2F)nc1C,50%,·,3%,-32,·
COc1ccc(CNc2nc(-c3cccc(NS(C)(=O)=O)c3)nc3ccccc23)c(OC)c1,10%,·,·,·,·
NC(=O)NC(=O)Nc1ccccc1Cl,23%,10%,-6%,-1,-15%
Cn1c(N)c(S(=O)(=O)c2ccc(Br)cc2)c2nc3ccccc3nc21,47%,6.3µM*,-1%,37,8%
O=C(NC1CCCC1)c1ccc(COc2ccccc2Br)o1,-25%,·,13µM*,38,·
Cn1nnnc1SCc1nc2scc(-c3ccc(Cl)cc3)c2c(=O)[nH]1,-19%,·,?,-70*,·
Cc1oc(C(=O)Nc2ccc(O)cc2)cc1COc1ccccc1,16%,?,?,-36,20µM*
N#CCc1ccc(NC(=O)c2ccc(CN3CCc4ccccc4C3)cc2)cc1,?,·,2µM*,-22,·
